Nine compounds from PubChem BioAssay (NCI) can be followed below.

SMILES strings stand for the structures. The panel holds about 83,000 compounds, 20% with a hit somewhere; the sample as a whole holds those more often.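 For each line, cells grew in 96-well plates with the test compound present at a single concentration for 48 hours.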 Values without a mark were called inactive. Active and inactive are the calls of the source. The calls were made as follows: active = growth percent below 10; inactive = the rest.

Common to all, as to test: NCI-60 one-dose screen, 48 h (100 = growth as untreated, 0 = no growth, -100 = all killed)
Details in all cases: 10 µM unless noted

Test [1] concerns HCT-15 colon.
Test [2] relates to HT29 colon.
Test [3] deals with SNB-75 CNS.
The subject of test [4] is SNB-19 CNS.
Test [5] has as its system U251 CNS.
Test [6] concerns PC-3 prostate.
In test [7] the test system is SK-MEL-5 melanoma.
Test [8] relates to UACC-62 melanoma.
Test [9] has as its system LOX IMVI melanoma.
Test [10] deals with SK-MEL-28 melanoma.
Test [11] relates to SK-MEL-2 melanoma.
In test [12] the test system is SN12C renal.
The subject of test [13] is UO-31 renal.
Test [14] has as its system ACHN renal.
Test [15] concerns CAKI-1 renal.
The test system of test [16] is A498 renal.
The test system of test [17] is CCRF-CEM leukemia.
Test [18] concerns MOLT-4 leukemia.
Test [19] deals with TK-10 renal.

Consider `Cc1ccc(C(=O)c2sc3nc4c(cc3c2N)CCCC4)c(C)c1`, for which the growth was 29.8% in test [1]; 9.13% (active) in test [2]; -14.3% (active) in test [3]; 51.5% in test [4]; 21.2% in [5]; 5.81% (active) in [6]. Besides, the growth was 24.6% in test [7]; 24.3% in test [8]; 30.6% in test [9]; 55% in test [10]; -13.7% (active) in [11]; 44.1% in test [12]. For the same compound, the growth in test [13] was 30.8%; in test [14] it was 46.4%; in test [15], 7.6% (active); in test [16], -10.8% (active); in test [17], 6.69% (active); in [18] it was 21.8%.

As to `CN(C)c1ncc(-c2ccc(C(F)(F)F)cc2)c(NC2CCCCCC2)n1`, the growth in [1] was 77.4%; in test [2], 34.4%; in [3] it was 78.2%; in test [4], 71.8%; in [5], 40.1%; in test [6], 22%. For the same compound, the growth in [7] is 39.6%; in test [8] it was 31.4%; in test [9], 66.2%; in [10], 48.9%; in test [11], 56.6%; in [12] it was 45.9%. The growth in test [19] is 65.2%; in [14], 16.5%; in [15] it was 85.5%; in test [16], 81.2%; in test [17] it was 45.5%; in test [18], 76.5%.

Take `CN=S(=O)(NC(=O)c1ccc(Cl)cc1Cl)c1ccc(Br)s1` (centres undefined): the growth in test [1] is 99.9%; in test [2], 112%; in test [3], 73.4%; in test [4], 103%; in test [5] it was 89.3%; in test [6], 79.2%. Moreover, the growth in test [7] was 95.3%; in test [8], 99.9%; in [9], 105%; in [10], 102%; in test [11], 108%; in test [12], 105%. Moreover, the growth in test [19] is 106%; in [14], 102%; in [16] it was 67.8%; in [17], 96.8%; in test [18], 93.3%.

With `COc1ccc(Cn2c(SC)nc(=O)n(Cc3ccc(Cl)cc3)c2=O)cc1`, the growth in [1] was 98.5%; in test [2], 121%; in [3] it was 80.7%; in test [4], 97%; in [5], 93.2%; in test [6] it was 90.1%. In addition, the growth in test [7] was 107%; in test [8] it was 87.7%; in test [9], 87.5%; in test [10], 102%; in test [11], 102%; in test [12], 93.5%. The growth was 68.3% in [13]; 96.3% in [14]; 70.5% in test [15]; 88.9% in test [16]; 97.7% in [17]; 95% in test [18].

Take `O=C(C[N+](=O)[O-])c1ccc(Cl)cc1`: the growth in test [1] was 103%; in test [2], 113%; in test [3], 94.9%; in [4], 111%; in test [5], 107%; in test [6], 97.3%. Further, the growth in [7] was 104%; in [8], 101%; in test [9], 96.4%; in [10] it was 106%; in test [11] it was 119%; in test [12], 107%. The growth in test [19] is 109%; in [14] it was 111%; in [15], 95.2%; in [16] it was 108%; in test [17], 104%; in test [18] it was 106%.

For `Cc1ccc2c(c1)C(=O)C(c1c(-c3[nH]c(=O)c4ccc(C)cc4c3O)c(O)c3ccccc3c1O)=NC2=O`, the growth was 13.7% in [1]; 21.7% in test [2]; 14.4% in test [3]; 26.3% in [4]; -16.2% (active) in test [5]; 2.45% (active) in [6]. In addition, the growth was 25.8% in test [7]; 29.5% in test [8]; 12.1% in test [9]; 34.9% in test [10]; 11.8% in test [11]; -4.86% (active) in test [12]. Further, the growth in test [19] is 46.9%; in [14], 6.58% (active); in test [15] it was -2.66% (active); in [17], 16.6%; in test [18], -13.3% (active).

With `Nc1c(C(=O)c2ccc(F)cc2)sc2nc3c(cc12)CCCC3`, the growth is 58.4% in test [1]; 66% in [2]; 85.8% in test [3]; 95.4% in test [4]; 79.4% in [5]; 80.7% in [6]. The growth in test [7] is 89.2%; in test [8], 75%; in [9] it was 75.8%; in [10], 76.8%; in [11], 67.7%; in test [12], 82.5%. Besides, the growth in [14] is 96.6%; in test [15], 84.6%; in test [16], 56.2%; in test [17], 77.9%; in [18], 66.6%.

For the compound `Oc1ccc(Cl)cc1-c1cc(-c2ccc(Cl)cc2)n[nH]1`, the growth is 25% in [1]; 103% in test [2]; 59.1% in test [3]; 81.2% in [4]; 59.3% in test [5]; 45.6% in [6]. In addition, the growth was 70.9% in [7]; 64% in test [8]; 58.2% in [9]; 87.6% in [10]; 90.7% in test [11]; 61.5% in test [12]. Moreover, the growth in [19] was 102%; in test [14] it was 52.8%; in [15], 47.7%; in [16], 84.3%; in [17], 36.7%; in [18], 39.5%.

As to `CC/C=C\C/C=C\C[C@H](O)C/C=C1/C(=O)C=C[C@H]1C/C=C\CCC(=O)OC`, the growth in test [1] is -13.3% [8.25 µM] (active); in test [2], 2.84% [8.25 µM] (active); in test [3] it was 75.2% [8.25 µM]; in [4] it was 62.4% [8.25 µM]; in test [5], 15% [8.25 µM]; in [6] it was 20.1% [8.25 µM]. Also, the growth in test [7] is 24.5% [8.25 µM]; in test [8], 4.47% [8.25 µM] (active); in test [9], -71.8% [8.25 µM] (active); in [10], 22.5% [8.25 µM]; in test [11] it was 65.6% [8.25 µM]; in test [12], 1.16% [8.25 µM] (active). Also, the growth in test [19] was 58.7% [8.25 µM]; in test [14], 26.9% [8.25 µM]; in test [15] it was 55.3% [8.25 µM]; in [16], 107% [8.25 µM]; in [17], -1.3% [8.25 µM] (active); in test [18], 32.7% [8.25 µM].
